Most compounds without a hit are left out; they make up all but 2.3% or so of the library.
SENP6 block – inhibitors of human SENP6 protease; Recombinant SENP6 catalytic domain, aminoluciferin luminescence; 330,000 compounds, 1.8% hits; inhibition, % at 10 µM;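 active = inhibition above about 50% at the single tested dose, limit read from the data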;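 note: plate controls were DMSO wells with enzyme for no effect and DMSO wells lacking enzyme for full effect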
Target sequence (Q9GZR1 628-1112 limits assumed): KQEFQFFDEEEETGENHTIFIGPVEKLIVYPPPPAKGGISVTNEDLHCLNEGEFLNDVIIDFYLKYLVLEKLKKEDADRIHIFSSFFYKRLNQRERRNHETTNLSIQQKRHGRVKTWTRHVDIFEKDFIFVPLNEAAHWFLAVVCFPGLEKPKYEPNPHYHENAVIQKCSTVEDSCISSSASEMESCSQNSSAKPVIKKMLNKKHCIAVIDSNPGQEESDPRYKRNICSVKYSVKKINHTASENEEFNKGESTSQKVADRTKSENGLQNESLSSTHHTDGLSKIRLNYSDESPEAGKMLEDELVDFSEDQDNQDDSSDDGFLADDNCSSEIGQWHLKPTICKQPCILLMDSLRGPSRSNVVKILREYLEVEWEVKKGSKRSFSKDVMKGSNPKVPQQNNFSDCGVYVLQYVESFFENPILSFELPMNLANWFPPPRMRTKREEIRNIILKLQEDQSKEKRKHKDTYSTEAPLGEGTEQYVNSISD
SENP8 block-1 – inhibitors of human SENP8 protease; 360,000 compounds, 0.64% hits; AID 602440; recombinant SENP8, Nedd8 substrate fluorescence; Q96LD8; inhibition, % at 20 µM; in the data active = inhibition mostly above about 40%, no sharp cut-off; inactive = mostly below about 27%
SENP7 inh – blocks the human protease SENP7 | Q9BQF6 | recombinant SENP7, Z-RLRGG-aminoluciferin luminescence, 40 min | 330,000 compounds, 1.5% hits | inhibition, % at 5 µM;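 active = inhibition above about 50% at the single test dose, limit read from the data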;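 note: plate controls were DMSO with enzyme for no effect and no enzyme buffer wells for full effect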
SENP8 block-2 – blocks the human protease SENP8; 330,000 compounds, 1.2% hits; Q96LD8; purified SENP8, Z-RLRGG-aminoluciferin cleavage, luminescence; inhibition, % at 10 µM; in the data active = inhibition above about 50%
HSP90 inh – HSP90 refolding inhibition in rabbit reticulocyte lysate. luciferase refolding luminescence, 3 h. inhibition, % at 5.6 µM. 290,000 compounds, 0.91% hits;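 active = inhibition above the screen-wide mean plus 3 SD, computed separately per campaign, cut at about 16% in these data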;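 note: 0% = DMSO wells and 100% = 60 µM geldanamycin wells; inhibitors lower the luminescence because luciferase stays unfolded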
LGR2 inh – Drosophila LGR2 receptor signaling inhibition; HEK293 LGR2, CRE-luciferase, bursicon-stimulated, 4 h; inhibition, % at 9.99 µM; 380,000 compounds, 0.35% hits; AID 720647;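 active = drop in luminescence signal, shown as inhibition above about 50% in the replicate tests, limit read from the data, passing the limit was not always enough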;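 note: agonist challenge used bursicon conditioned medium at about half maximal strength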
Active calls of the source: *; . = no result given.

SMILES	SENP6 block	SENP8 block-1	SENP7 inh	SENP8 block-2	HSP90 inh	LGR2 inh
CC1(C)CC(N=C2C([N+](=O)[O-])=CC=C3C2=NC2(CCCCC2)N3O)CC(C)(C)N1	24	50*	7	9	0	4
O=C(O)c1ccc(N/N=C/c2cc3cc4c(cc3nc2Cl)OCCO4)cc1	-8	-61	7	1	12	60*
CC(/C=N/NC(=O)c1sc(N)nc1C)=C\c1ccccc1	36	-162	69*	-1	-5	-26
O=C1N=C(N2CCN(c3ccccc3)CC2)S/C1=C\c1cn[nH]c1-c1ccccc1	-27	-15	2	-4	8	60*
Cc1[nH]n(-c2ccccc2)c(=O)c1-c1ccccc1	5	12	5	2	-1	.
COCCN1C=C2C(=O)C(C)(OC(=O)c3cccs3)C(=O)C=C2C=C1CCCC(=O)OC (stereo not drawn)	14	37	1	3	.	-4
C[C@H]1CCCCO[C@H](CN(C)C(=O)Nc2ccccc2)[C@@H](C)CN([C@@H](C)CO)C(=O)c2cc(NC(=O)Nc3cccc4ccccc34)ccc2O1	.	.	.	.	.	5
COc1ccc2c3c(n(C)c2c1)[C@H](CO)N(C(=O)CN1CCOCC1)CC31CN(C(C)=O)C1	.	.	.	.	.	-6
O=c1cc(-c2ccc(C(F)(F)F)cc2)oc2ccccc12	8	-4	35	20	.	-43
Cc1c(C(=O)N2CCOCC2)[nH]c2c1C(=O)CC(c1ccc(Cl)cc1)C2 (stereo not drawn)	0	22	2	3	-1	.
C=CCN1C(=O)/C(=C2\SC(N3CCOCC3)=NC2=O)c2cc(Br)ccc21	-8	41*	-9	-13	-1	.
N#CC(C#N)=C1C=CC=CN1/C(=C\c1ccco1)C(=O)c1ccc(Cl)cc1	.	-256	.	.	-6	105*
C=C1C(=O)c2sccc2C(c2ccc(OC)c(OC)c2)C1COC(C)=O (stereo not drawn)	.	13	.	.	.	106*
Cc1ccc2nc(-c3ccc(NC(=O)COC(=O)c4ccc([N+](=O)[O-])o4)cc3)sc2c1	25	-338	13	9	2	83*
CN(C(=O)COC(=O)c1nc(Cl)c(Cl)c(Cl)c1Cl)C1CCS(=O)(=O)C1 (stereo not drawn)	.	0	.	.	-2	103*
CCc1ccc(Nc2nnc(SCC(=O)NCCN3C(=O)CSC3=O)s2)cc1	52*	1	43	23	-3	-9
Cc1nccc(-c2cccc(N/N=C(\C#N)C(=O)c3ccccc3)c2)n1	5	38*	-1	3	0	3
Cc1[nH]c2ccccc2c(=O)c1C(=O)/C=C/c1ccccc1	3	23	-4	-4	-2	74*
COC(=O)C[C@@H]1CC[C@H]2[C@@H](COc3ccc(NC(=O)NCc4ccccc4)cc3C(=O)N2C)O1	.	.	.	.	.	-6
Cc1occc1C(=O)N/N=C/c1ccc(OCc2ccccc2)cc1	90*	16	90*	80*	10	-74
COc1ccc(Nc2ccnc3ccccc23)cc1	15	3	1	6	2	.
COc1ccc(NC(C)c2cc(Cl)ccc2O)cc1 (stereo not drawn)	-12	47*	-5	-6	-3	.
C#Cc1ccc([C@@H]2C=C(C(=O)O)O[C@H](OCc3ccc(CO)cc3)C2)cc1	-10	6	4	-6	16*	-9
CCOC(=O)C(C(=O)OCC)c1cc(Br)c2noc3c2c1C(=O)c1ccccc1-3	65*	87*	23	22	1	.
O=c1oc(-c2ccco2)nc2ccccc12	-29	-16	-11	-11	-2	.
SMILES	SENP6 block	SENP8 block-1	SENP7 inh	SENP8 block-2	HSP90 inh	LGR2 inh
CC=Cc1ccc2n(c1=O)C[C@@H]1[C@@H](CO)[C@H](C(=O)NCCC)[C@H]2N1Cc1ccccc1 (mixture of isomers)	.	.	.	.	.	-3
CC(=O)Oc1cccc(/C=C2\C=C(c3ccc(C)cc3)OC2=O)c1	3	-63	-4	-12	5	36
CCOC(=O)C1(C)C=C(Nc2ccc(OC)cc2)C(=O)N1c1ccc(OC)cc1 (stereo not drawn)	-7	-324	-3	0	2	-1
COc1cccc2c1C(CO)N1C(C#N)C3CC(C(=O)O)C(C1C2)N3C (stereo not drawn)	-24	-2	13	-13	-7	92*
C[C@@H]1CN([C@@H](C)CO)C(=O)c2cc(NC(=O)Nc3ccc(F)cc3)ccc2O[C@H]1CN(C)C(=O)Nc1ccccc1	.	.	.	.	.	3
CO[C@@H]1CN(C)C(=O)c2ccc(NC(=O)Nc3cccc(F)c3)cc2OC[C@@H](C)N(C(=O)Nc2c(C)noc2C)C[C@@H]1C	.	.	.	.	.	21
C[C@@H]1CN([C@H](C)CO)S(=O)(=O)c2ccc(-c3ccccc3F)cc2O[C@H]1CN(C)Cc1ccncc1	.	.	.	.	.	-14
CNC[C@@H](CC1CCCCC1)NC[C@H](CC(C)C)NCCc1cccc(C(F)(F)F)c1	-47	0	5	-19	-1	103*
CCOC(=O)c1ccc(N=Nc2c(C)c(C#N)c(O)[nH]c2=O)cc1	92*	25	98*	94*	2	-91
CCS(=O)(=O)N1Cc2ccccc2CC1C(=O)Nc1nc2ccccc2s1 (stereo not drawn)	7	-14	5	0	26*	58*
CCN(CC)c1ccc(/C=N/NC(=O)c2ccc(Br)o2)cc1	70*	-292	49	34	-2	-89
O=C(c1ccc2noc(-c3ccccc3)c2c1)N1CCN(c2ccccc2)CC1	-1	-28	3	0	.	4
O=C(c1ccccn1)N1CC2(C1)[C@H](c1ccccc1)[C@@H](CO)N2C(=O)C1CCCC1	.	.	.	.	.	-8
CC(C)c1ccc2c(c1)C(N1CCNCC1)Cc1ccc(F)cc1S2 (stereo not drawn)	-50	.	-8	-25	.	104*
COc1cc([N+](=O)[O-])ccc1N=Nc1c(N)[nH]n(-c2ccccc2)c1=O	6	25	12	17	4	-5
O=[N+]([O-])c1ccc(O)c(/C=N/Nc2ccc(Cl)nn2)c1	54*	20	-7	27	0	.
Cc1cccc(NC(=O)c2cc(-c3cc(C)c(C)cc3O)n[nH]2)c1	17	12	45	-8	2	-84
CN(C)C(=O)[C@@H]1[C@@H](CO)[C@@H]2Cn3c(ccc(-c4ccccc4)c3=O)[C@H]1N2C(=O)C1CCC1	.	.	.	.	.	-20
O=C(CCCn1cnc([N+](=O)[O-])n1)Nc1cccc(Cl)c1Cl	2	18	9	0	-6	8
NC(=O)C1CCN(c2ccc3c(c2)S(=O)(=O)c2ccccc2C3=O)CC1	-4	-14	31	-1	.	-33
c1ccc(OCCSc2nc3ccccc3o2)cc1	-26	14	5	-19	-3	.
COc1ccccc1-c1oc2ccccc2c1C#CC1(O)CCCCC1	2	-475	5	-4	.	-5
N#C/C(=C\c1ccc([N+](=O)[O-])cc1)c1ccccn1	8	12	5	-5	3	-11
Cc1ccc2nc(-c3ccc(NC(=O)COC(=O)c4ccco4)cc3)sc2c1	-12	-436	-4	-2	-3	66*

Assay outcomes deposited in PubChem by several laboratories.
